# USP2a inh – inhibitors of human ubiquitin-specific protease USP2a | USP2 core, Ub-CHOP2 coupled fluorogenic reporter, 485/531 | actives 0.01% (n = 330,000) | O75604 | Potency, µM (highest dose often 38.3 µM), for inactives: at the highest dose activity change, negative = inhibition, actives largely listed as inhibitors;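 further: potency means the concentration at half of the fitted maximal effect; plate controls were DMSO wells for no effect and full inhibition by NEM control for full effect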
#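 USP2 core (10nM final) preincubated 30min RT with compound in 20mM Tris-HCl pH 8.0, 2mM CaCl2, 2mM beta-mercaptoethanol, 0.05% CHAPS; 25nM Ub-CHOP2 plus 25nM reporter substrate added, fluorescence (Ex485/Em531) read after 60min.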
# Eya2 phos inh – blocks the phosphatase activity of human Eya2. O00167. recombinant Eya2, OMFP fluorescence dephosphorylation (OMFP is methylfluorescein phosphate). Potency, µM (highest dose often 76.9 µM), for inactives: at the highest dose activity, negative = inhibition, actives largely listed as inhibitors. actives 0.006% (n = 330,000). AID 488837; further: potency means the concentration at half of the fitted maximal effect; on the % scale 0 is the no-effect control and ±100 the full control effect
#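 Eya2 protein (added as 0.2 uM solution) was preincubated with compound for 10 min at ambient temperature in 50 mM HEPES pH 7.5, 50 mM NaCl, 5 uM MgCl2, 0.05% BSA, 1 mM DTT. OMFP (added at 50 uM) then reacted 10 min; fluorescence read at 485/525 nm.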
# D1 PAM – human D1 dopamine receptor positive modulation. actives 0.036% (n = 360,000). potentiation, % at 10 µM. P21728. HEK293 TREx D1 cells, calcium flux, dopamine EC20 potentiation; in the data active means potentiation above about 30%; further: 0% is about no effect
# Target sequence (P21728 whole entry, looked up): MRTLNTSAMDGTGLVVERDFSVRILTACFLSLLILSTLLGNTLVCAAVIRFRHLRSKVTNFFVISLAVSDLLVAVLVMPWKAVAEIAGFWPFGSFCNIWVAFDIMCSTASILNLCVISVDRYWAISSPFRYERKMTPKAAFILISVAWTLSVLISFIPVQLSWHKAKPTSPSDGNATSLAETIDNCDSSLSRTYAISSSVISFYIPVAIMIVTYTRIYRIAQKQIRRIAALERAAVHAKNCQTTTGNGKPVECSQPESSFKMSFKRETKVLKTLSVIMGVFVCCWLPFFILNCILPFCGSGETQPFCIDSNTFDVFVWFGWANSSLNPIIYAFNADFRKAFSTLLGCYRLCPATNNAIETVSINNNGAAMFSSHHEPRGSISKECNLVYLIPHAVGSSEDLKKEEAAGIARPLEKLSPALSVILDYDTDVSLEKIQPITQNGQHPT
# D1 antagonist – antagonists of human D1 dopamine receptor. actives 3.2% (n = 360,000). activity change, negative = inhibition, % at 10 µM. P21728. HEK293 TREx D1 cells, calcium flux, dopamine EC80; hits give low values; in the data active means activity change below about -30%; further: on the % scale 0 is the no-effect control and ±100 the full control effect
#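 After overnight tetracycline induction at 30 C, force-coupled D1 HEK293 cells took up a no-wash calcium dye at room temperature. Compounds were added and monitored 180 s, and the response to EC80 dopamine was then recorded.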
# GALK inh – inhibitors of human galactokinase. AID 1868. Purified GALK, Kinase-Glo residual ATP luminescence. Potency, µM (titrated, usually from 57.5 µM), inactives show top-dose activity change, negative = inhibition, most hits filed as inhibitors. actives 0.007% (n = 270,000). P51570; further: potency means the concentration at half of the fitted maximal effect; on the % scale 0 is the no-effect control and ±100 the full control effect
#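 Human GALK (5 nM) with 35 uM ATP and 100 uM galactose in 20 mM HEPES pH 8.0, 5 mM MgCl2, 60 mM NaCl, 1 mM DTT, 0.01% BSA. After 1 h at room temperature, leftover ATP was read by Kinase-Glo Plus luminescence.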
# D1 ag – human D1 receptor agonism | P21728 | HEK293 T-REx D1 cells, calcium flux, agonist mode | activation, % at 2 µM | actives 1% (n = 360,000) | AID 504660; in the data active means activation above about 30%; further: 0% is about no effect
#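 Tetracycline-induced HEK293 TREx D1 cells, force-coupled to calcium signalling, were dye-loaded with a no-wash calcium kit. Compound was pin-added after a 10 s baseline. Fluorescence was read kinetically at 1 cycle/s for 180 s, with calcium rises flagged as agonism.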
# Active calls of the source: *; x = no result given; ! = not confirmed by another sample; [ ] = another dose, or the depositor's remark. In the library only some 3.9% were active in any assay of this set; here they are far more common. Unless noted, the call rests on the fitted dose curve; in most records, active means well fitted inhibition curve with a large enough effect; inconclusive means small, poorly fitted or top-dose-only effect, or effect the other way; inactive means flat fitted curve, though single readings scatter.
SMILES,USP2a inh,Eya2 phos inh,D1 PAM,D1 antagonist,GALK inh,D1 ag
COc1ccc(CNc2ncc(-c3ccc(F)cc3)n2C)c2ccccc12,-1%,-3%,-11,-36*,1%,12
CCCCc1nc2ccccc2c(NC(=O)CNC(C)(C)C)c1CCC,x,x,-5,-5,1%,3
O=C(CSc1nc(-c2ccccc2)nn1C(=O)c1ccccc1)Nc1cccc([N+](=O)[O-])c1,0%,-9%,-2,-34*,3%,15
COc1cc(N)c(Cl)cc1NC(=O)c1ccccc1,0%,-5%,-4,-55*,4%,4
O=C1C(SCCO)=C(SCCO)C(=O)c2ccccc21,1%,50µM*!,-6,-32*,x,2
O=C(Cn1ncc2c3ccccc3n(Cc3cccc(Cl)c3)c2c1=O)NCCC1=CCCCC1,x,x,0,6,x,4
Clc1c(CSc2nc3ccccc3o2)nc2ccccn12,-1%,-11%,-8,-39*,1%,1
Nc1[nH]nc2c1NN(c1ccc(Cl)cc1Cl)N2,1%,-2%,-5,-38*,0%,3
O=C(NCc1ccccn1)C1CCN(C(=O)c2cc3sccc3n2Cc2ccc(F)cc2)CC1,2%,-15%,-2,-3,-2%,2
COc1ccc(NC(=O)Nc2ccc([N+](=O)[O-])cc2)cn1,4%,3%,-4,-52*,17%,35*
CCOC(=O)/C=c1\s/c(=C\c2ccc3cc(OC)ccc3c2)c(=O)n1CC(=O)NCc1ccc2c(c1)OCO2,2%,0%,-9,-19,0%,3
Cc1ccc(CN(C(=O)COc2ccc(Cl)c(C)c2)C2CCS(=O)(=O)C2)o1 (configuration not stated),x,x,-1,-4,x,14
COc1cc([N+](=O)[O-])ccc1NC(=O)Cc1ccc(C)cc1,-2%,-5%,-11,x,-2%,-1
COc1ccc(CCNC(=O)CCOc2ccc(C)cc2)cc1OC,0%,7%,0,-18,-7%,1
O=C(O)C/C(=C\c1ccc(N2CCOCC2)c([N+](=O)[O-])c1)c1nc2ccccc2s1,2%,0%,6,-7,4%,3
COc1ccc(OC)c(NC(=O)CSC2=Nc3ccccc3C3=NC(CC(=O)NCc4ccc5c(c4)OCO5)C(=O)N23)c1 (configuration not stated),x,x,-4,-17,x,1
Cc1c2cnn(CC(=O)N3CCN(c4ccccc4)CC3)c(=O)c2c(C)n1Cc1ccc(F)cc1,x,x,-4,2,x,1
CN(CC(=O)Nc1ccc(Cl)c(C(F)(F)F)c1)C(=O)c1ccc(OCC2CCCO2)cc1 (configuration not stated),-3%,-23%,-20,-49*,x,3
CCOC(=O)CCCCN(Cc1ccccc1F)S(=O)(=O)c1ccc(F)c(C(=O)Nc2cc(Cl)cc(Cl)c2)c1,x,x,4,24,x,32*
CC1Oc2ccccc2N(CC(=O)NCCN2CCOCC2)C1=O (configuration not stated),0%,-2%,-11,-67*,1%,3
Cc1cccc(NC(=O)Nc2cccnc2)c1C,0%,0%,0,0,-3%,2
CCOC(=O)c1sc(=S)n(-c2ccccc2)c1SC,1%,-1%,-1,-13,-4%,0
CCc1nc2sc3c(c2c(=O)n1N)CCC3,2%,5%,5,1,0%,1
CCN1CCN(CCCNC(=O)c2ccc3nc(Cc4ccccc4)oc3c2)CC1,x,x,-2,-18,x,7
O=C(NNc1ccc([N+](=O)[O-])cc1)c1ccccc1Cl,1%,-9%,-4,-52*,0%,9
C/C(=N\Nc1nc2ccccc2[nH]1)c1ccc(C)o1,6%,7%,-9,-52*,-1%,3
COc1ccc(OC)c(CNC(=O)C(C)n2c(C)c3cnn(-c4ccccc4)c(=O)c3c2C)c1 (configuration not stated),x,x,-3,-6,x,0
CCOc1ccc(Nc2nc(C)c(NC(=O)c3cccc(F)c3)c(Nc3ccc(OCC)cc3)n2)cc1,x,x,0,-3,x,3
